# Only some compounds are listed: those with a hit (about 0.036% of all), similar ones and a draw of the others.
# CBFb RUNX1 block: qHTS Assay for Compounds Blocking the Interaction Between CBF-beta and RUNX1 for the Treatment of Acute Myeloid Leukemia; AID 1477, 2009; Potency, µM (doses to about 59.8 µM), for inactives: at the highest dose activity, negative = inhibition, actives largely listed as inhibitors; Runt-related transcription factor 1 (Homo sapiens) + Core-binding factor subunit beta …; 230,000 tested, under 10 active; AlphaScreen CBFb-His/RUNX1-biotin binding, biochemical; also: % of control where 0% means no effect
#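 Inhibition was taken as any reduction in AlphaScreen signal from the CBF-beta–RUNX1 pair (His and biotin tags, 30 nM each), measured after compound (15 min) and bead (90 min) incubations at room temperature.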
# LMNA splice mod: qHTS Assay for Modulators of Lamin A Splicing. 0.01% of 200,000 active. HeLa LMNA splicing GFP/RFP minigene ratio, 48 h. AID 1487, 2009. Potency, µM (doses to about 46.1 µM), for the others: at the top dose ratio change, negative = inhibition, actives largely listed as inhibitors; active = well fitted inhibition curve with a large enough effect in the signal ratio, with a control signal flat, not every such curve was filed as active; inconclusive = small, poorly fitted or top-dose-only effect, or effect the other way, or a change in a side signal; the % refers to the signal ratio; also: potency is read from the fitted curve at half-maximal effect; % is scaled to controls: 0 for no effect and ±100 for the full control effect
#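 S3 HeLa cells stably expressing lamin A-EGFP splicing minigene plus DsRed2, 600 cells/well, 48 h compound exposure at 37C. Laser-scanning cytometry; analysed as GFP (500-530 nm)/RFP (575-640 nm) total intensity ratio; 0.5% DMSO vehicle.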
# MBNL1-CUG inh: qHTS Assay for Inhibitors of MBNL1-poly(CUG) RNA binding. TR-FRET MBNL1-His/biotin-(CUG)12 binding, 665/545 ratio. Potency, µM (highest dose often 57.5 µM), inactives show at the highest dose activity change, negative = inhibition, hits mostly inhibitors. 0.036% of 280,000 active; active = well fitted inhibition curve with a large enough effect in the signal ratio, with a control signal flat, not every such curve was filed as active; inconclusive = small, poorly fitted or top-dose-only effect, or effect the other way, or a change in a side signal; inactive = no such curve, though single readings can be large or run the other way; the % refers to the signal ratio; also: potency is read from the fitted curve at half-maximal effect; % is scaled to controls: 0 for no effect and ±100 for the full control effect
#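 Compounds (final 92 nM to 58 uM) are added to His-tagged MBNL1 and biotin-(CUG)12, then terbium anti-His antibody and streptavidin-XL665 (5 nM final). After 60 min at room temperature, the 665/545 nm ratio is read.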
# MBNL1 TRFRET: qHTS Assay for Inhibitors of MBNL1-poly(CUG) RNA binding: Initial hit validation from the primary screen | 50% of 140 active | Potency, µM (series often up to 57.6 µM), inactives show top-dose activity change, negative = inhibition, most hits filed as inhibitors | TR-FRET MBNL1-His / biotin-(CUG)12 binding, 60 min | shares compounds with MBNL1-CUG inh
# MBNL1-CUG Alpha: qHTS Assay for Inhibitors of MBNL1-poly(CUG) RNA binding: Initial hit validation in AlphaScreen assay for MBNL1-(CUG)12 binding; Potency, µM (top dose mostly 57.7 µM), without a hit: at the top dose activity, negative = inhibition, actives largely listed as inhibitors; AID 493205, 2011; AlphaScreen MBNL1-His / biotin-(CUG)12 binding; 30% of 140 active; shares compounds with MBNL1-CUG inh
# Menin-MLL HTRF: qHTS Assay for Inhibitors of MBNL1-poly(CUG) RNA binding: Counterscreen HTRF assay; shares compounds with MBNL1-CUG inh; His-Menin/biotin-MLL peptide TR-FRET counterscreen; Potency, µM (series often up to 57.6 µM), for the others: top-dose activity, negative = inhibition, hits mostly inhibitors; 20% of 120 active; AID 651843, 2012
# * marks the source's active call; other numbers are inactive results; u = inconclusive; x = no result shown; [ ] = dose if it differs, or a comment. Unless noted, calls follow the shape of the dose curve; as a rule, active = well fitted curve in the direction sought with a large enough effect; inconclusive = small, poorly fitted or top-dose-only effect, or another doubt; inactive = no such curve, though single readings can be large; an effect the other way counts as inactive or inconclusive.
SMILES,CBFb RUNX1 block,LMNA splice mod,MBNL1-CUG inh,MBNL1 TRFRET,MBNL1-CUG Alpha,Menin-MLL HTRF
COc1ccc(Cl)cc1NC(=O)N1CCN(Cc2cc(=O)n3nc(-c4ccccc4)sc3n2)CC1,x,4%[46 µM],x,x,x,x
C=CCn1c(NS(=O)(=O)c2ccccc2)c(S(=O)(=O)c2ccc(C)cc2)c2nc3ccccc3nc21,-4%,-12%,20µM*,4%,u,0%
CCOC(=O)c1c(S(=O)(=O)N2CCC(C(=O)N3CCN(c4cc(C)ccc4C)CC3)CC2)c(C)n(C)c1C,x,-18%[46 µM],x,x,x,x
O=C(O)C1CC=CC2CCN(C3CC3)C(=O)C21 (stereo unspecified),15%,x,x,x,x,x
CCOC(=O)[C@H](Cc1ccc(O)cc1)NC(=O)c1ccccc1,5%,x,x,x,x,x
CCOC(=O)c1[nH]c(=O)[nH]c1CSc1ccccn1,3%,5%,-7%,x,x,x
COc1ccc(CN2CCN(c3cccc(C)c3C)CC2)cc1OC,3%,-11%,25µM*,16µM*,-26%,u
COC(=O)c1ccc(N)cc1O,-2%,16%,-4%,x,x,x
Oc1ccc(/C=N/Nc2nccnc2Cl)c(O)c1,2%,u,u,u,6.5µM*,17%
CCCCN1C(=O)NC2NC(=O)NC21 (stereo unspecified),-16%,-5%,5.6µM*,3.3µM*,1.2µM*,u
CC(C)N1CCN(c2ccc(C(=O)c3c(-c4ccc(O)cc4)sc4cc(O)ccc34)cc2)CC1,-24%,x,x,x,x,x
Cc1noc(C)c1-c1ccc2ncnc(NCc3cc(F)cc(F)c3)c2c1,8%,x,x,x,x,x
O=C(CSc1n[nH]c(-c2cccs2)n1)NC1CCS(=O)(=O)C1 (stereo unspecified),x,x,-7%,x,x,x
CC(C)C[C@H](NC(=O)[C@H](Cc1c[nH]c2ccccc12)NC(=O)[C@H](CCCCN)NC(=O)CNC(=O)[C@H](CC(C)C)NC(=O)[C@H](CO)NC(=O)[C@@H](N)Cc1cnc[nH]1)C(=O)NCC(=O)N[C@@H](Cc1cnc[nH]1)C(=O)N1CCC[C@H]1C(=O)N[C@@H](CC(=O)O)C(=O)N[C@@H](CCCCN)C(=O)N[C@@H](Cc1ccccc1)C(=O)O,3%,x,x,x,x,x
CCCCCNCCCCC,12%[21.7 µM],x,x,x,x,x
O=C(NC1CCCCC1)c1ccccc1NC(=O)C1CC(=O)N(c2ccc(Cl)cc2)C1 (stereo unspecified),-8%,-12%,16µM*,20%,u,0%
CN(C(=O)COC(=O)c1ccc(-c2ccc(O)cc2)cc1)C1CCS(=O)(=O)C1 (stereo unspecified),13%,13%[46 µM],40µM*,u,21µM*,-13%
CC(C)CCn1cnc2c1c(=O)n(C)c(=O)n2C,14%,-10%,4%,x,x,x
Cc1ccc(NC(=O)c2cc(S(=O)(=O)N3CCc4ccccc43)ccc2F)cc1Cl,x,-3%[46 µM],x,x,x,x
Oc1ccccc1/C=N/Nc1nccnc1Cl,x,u,17%,x,x,x
O=C(NC1(O)C(=O)c2ccccc2C1=O)c1ccccc1,8%,-5%,x,21µM*,13µM*,1%
CC(C)N(Cc1ccccc1)C(C)C (tested in a mixture with another compound),22%,x,x,x,x,x

# High-throughput results deposited in PubChem BioAssay by National Center for Advancing Translational Sciences (NCATS).
